Activity calls are given as the source filed them.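 Rule for the calls, unless noted: active = inhibition at or above 50% at 10 µM; inactive = inhibition below 50%.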

Consider 8 compounds from PubChem BioAssay.

A short description of assay [1]: inhibitors of TNFa-induced NFkB p65 translocation, primary screen, imaging, HUVEC, MLSMR starter and 10KST1 sets (AID 438;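 active = inhibition above 20% together with a positive visual image hit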;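 note: compound added about 3h40 before a 20 min TNFalpha stimulation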;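 for inhibition: signal is the nuclear over cytoplasmic p65 intensity ratio per well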). The conditions noted are these: HUVEC TNFa-induced p65 nuclear translocation; cell count: measured here: nuclei count (cytotoxicity indicator), at 2.08 µM; inhibition: at 2 µM, stronger effect = higher value, 0% TNFa-plus-vehicle, 100% no-TNFa wells.
A short description of assay [2]: inhibitors of mutant huntingtin aggregation, primary screen, imaging, exon1htt(103Q)mCFP cells, high-content imaging (AID 483;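 active = visual image review flags a hit and inhibition of aggregation exceeds 20%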;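 note: compound exposure lasted 3 days before fixation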;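 for nuclei count: percent of the per-plate median nuclei count of sample wells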). The conditions noted are these: exon1htt(103Q)mCFP cell line, aggregate imaging, at 2 µM; inhibition of aggregation: stronger effect = higher value; nuclei count: measured here: cell count, toxicity.
Assay [3] can be described thus: inhibitors of E-selectin induction by TNFa, primary screen, imaging, HUVEC, immunofluorescence, MLSMR starter and 10KST1 sets (AID 487;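 active = visually confirmed hit in the image check and inhibition above 20%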;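 for inhibition: signal is fraction of cell area covered by stained E-selectin grains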;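 for nuclei count: 100% = median nuclei count of all wells on the same plate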). The conditions noted are these: HUVEC TNFalpha-induced E-selectin immunofluorescence imaging, at 2 µM; inhibition: stronger effect = higher value; nuclei count: measured here: cell number, toxicity.
For assay [4], the target named is Voltage-gated potassium channel subunit beta-2 (Rattus norvegicus) (UniProt P62483). As to the kind of experiment: KvBeta enzyme negative modulators, primary screen, biochemical, NADPH fluorescence (AID 622;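 active = fluorescence slope higher than the sample average by over 3 SD, cut at about -0.22 in these data, passing the limit was not always enough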;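 note: slope of raw intensity against log time taken from 70 to 1610 s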). The settings on record: recombinant KvBeta, 4-cyanobenzaldehyde reduction, at 10 µM, stronger effect = higher value.
Voltage-gated potassium channel subunit beta-2 (Rattus norvegicus), sequence (P62483 whole entry, looked up): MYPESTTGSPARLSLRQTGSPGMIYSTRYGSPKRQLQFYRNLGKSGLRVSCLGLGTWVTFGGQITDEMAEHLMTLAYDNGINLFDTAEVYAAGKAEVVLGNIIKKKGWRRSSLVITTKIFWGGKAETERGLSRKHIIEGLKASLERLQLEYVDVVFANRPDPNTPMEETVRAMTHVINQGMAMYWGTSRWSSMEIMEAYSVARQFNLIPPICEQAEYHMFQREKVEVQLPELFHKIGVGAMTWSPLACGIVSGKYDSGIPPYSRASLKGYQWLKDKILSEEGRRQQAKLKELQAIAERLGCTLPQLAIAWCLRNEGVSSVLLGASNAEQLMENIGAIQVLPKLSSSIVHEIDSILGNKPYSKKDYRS
Assay [5] shares this target. As to the kind of experiment: KvBeta positive modulators, primary screen, biochemical, NADPH fluorescence (AID 623;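 active = NADPH fluorescence slope more negative than the mean of all samples by about 3 SD, 99.7% confidence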;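 note: fluorescence intensity change per second fitted from 20 to 320 s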). The conditions noted are these: Recombinant KvBeta, NADPH fluorescence decrease slope, 10 min; at 10 µM; stronger effect = lower value.
Assay [6] deals with Alpha-2C adrenergic receptor (Homo sapiens) (UniProt P18825). Nature of the assay: modulators of alpha2C/GIRK thallium flux, primary screen, cell-based, HEK293 alpha2C/GIRK1/2 (AID 624;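 active = fluorescence slope after compound addition differing from the mean of all screened samples at 99.7% confidence, in either direction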;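 note: slope of fluorescence ratio to pre-addition baseline per second over 15 to 24 s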). The conditions noted are these: thallium flux BTC fluorescence, at 10 µM, actives lie on both sides.
Alpha-2C adrenergic receptor (Homo sapiens), sequence (P18825 whole entry, looked up): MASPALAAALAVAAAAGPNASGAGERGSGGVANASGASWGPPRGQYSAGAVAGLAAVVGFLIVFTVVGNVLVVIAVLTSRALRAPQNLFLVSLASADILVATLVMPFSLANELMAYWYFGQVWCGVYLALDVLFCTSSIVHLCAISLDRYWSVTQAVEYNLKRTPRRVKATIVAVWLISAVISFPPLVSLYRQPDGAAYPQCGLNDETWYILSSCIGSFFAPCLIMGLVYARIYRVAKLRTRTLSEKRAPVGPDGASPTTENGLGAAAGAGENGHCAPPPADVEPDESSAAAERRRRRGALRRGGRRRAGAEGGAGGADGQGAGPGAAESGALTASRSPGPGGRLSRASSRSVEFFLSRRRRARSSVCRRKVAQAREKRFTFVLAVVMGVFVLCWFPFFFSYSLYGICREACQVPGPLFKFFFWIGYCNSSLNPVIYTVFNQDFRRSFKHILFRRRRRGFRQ
Assay [7] in a line: inhibitors of Sendai virus-induced IRF3 signaling, primary screen, TLR/RLR signaling modifier project, cell-based, Sendai virus stimulus, luciferase, 10K MLSCN set (AID 602276).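 Note: firefly luciferase from ISG56 promoter only with Renilla not read in this screen; 0% = Sendai virus plus DMSO and 100% = medium plus DMSO without virus.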 The settings on record: HEK293 RL24 IRF3 luciferase reporter, at 10 µM, stronger effect = higher value. A general note: In a reporter assay the amount or activity of a reporter protein is the signal.
A short description of assay [8]: inhibitors of poly I:C-induced TLR3 signaling, primary screen, cell-based, poly I:C stimulus, luciferase, 10K MLSCN set (AID 602277;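 active = inhibition of the reporter signal at or above 50%; inactive = inhibition below 50%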). The conditions noted are these: HEK293-TLR3 RL24 IRF3 luciferase reporter, at 10 µM, stronger effect = higher value.

One may read the inhibition as the drop in the measured response relative to a control, in per cent. As for `CC1CCCCC1NC(=O)Cn1ncc2ccccc21` (stereo not drawn), in assay [1], the cell count is 827. In addition, the inhibition in assay [1] was -6.9% (inactive); in assay [3], -81.1% (inactive); in assay [7], 11.9% (inactive); in assay [8], 34.8% (inactive). Besides, the inhibition of aggregation in assay [2] is 10.9% (inactive). Besides, the values for the nuclei count in assay [2] and in assay [3] were 94% and 123%, respectively. Also, the fluorescence slope in assay [4] was -0.555 (inactive). Also, the NADPH fluorescence slope in assay [5] is -4.8e-05 (inactive). The slope in assay [6] was 0.00699 (inactive).

For the compound `COc1ccc(-c2nnn(CCc3nn[nH]n3)n2)cc1OC`, the cell count in assay [1] is 419. Moreover, the inhibition in assay [1] was -7.7% (inactive); in assay [3], -9.7% (inactive); in assay [7], 8.58% (inactive); in assay [8], -8.87% (inactive). In addition, in assay [2], the inhibition of aggregation is 1.4% (inactive). Also, the nuclei count in assay [2] came to 70.5%; in assay [3] it was 112%. The fluorescence slope in assay [4] is -0.561 (inactive). Further, in assay [5], the NADPH fluorescence slope is -2.6e-05 (inactive). The slope in assay [6] is 0.00328 (inactive).

On to `COc1ccc(OC)c(C2=NOC(C(=O)Nc3cc(C)nn3-c3ccccc3)C2)c1` (stereo not drawn), for which the cell count in assay [1] is 605. Also, the inhibition in assay [1] was 5.8% (inactive); in assay [3], 10.7% (inactive); in assay [7], 7.53% (inactive); in assay [8], 19.2% (inactive). In addition, the inhibition of aggregation in assay [2] is -4.1% (inactive). In addition, the nuclei count came to 84.1% in assay [2] and 107% in assay [3]. In assay [4], the fluorescence slope is -0.605 (inactive). Further, the NADPH fluorescence slope in assay [5] was -4.8e-05 (inactive). The slope in assay [6] is 0.00657 (inactive).

As for `CS(=O)(=O)N1CCCC(C(=O)NCCCN2CCc3ccccc3C2)C1` (stereo not drawn), the cell count in assay [1] turned out to be 228. Also, the inhibition in assay [1] was 3.4% (inactive); in assay [3], 35.8% (inactive); in assay [7], -8.77% (inactive); in assay [8] it was 5.97% (inactive). Also, the inhibition of aggregation in assay [2] was 10.5% (inactive). The nuclei count worked out at 83.5% in assay [2] and 83.4% in assay [3]. Besides, in assay [4], the fluorescence slope is -0.54 (inactive). Moreover, in assay [5], the NADPH fluorescence slope is -1.5e-05 (inactive). Moreover, the slope in assay [6] is 0.00591 (inactive).

Regarding `CCOC(=O)c1cccc(NC(=O)CSc2nc3cccnc3n2C)c1`, the cell count in assay [1] turned out to be 782. The inhibition in assay [1] is -8.4% (inactive); in assay [3], -14.2% (inactive); in assay [7] it was -4.22% (inactive); in assay [8] it was -23.7% (inactive). Moreover, the inhibition of aggregation in assay [2] is 0.7% (inactive). Besides, the nuclei count in assay [2] came out at 111%; in assay [3], 105%. Besides, the fluorescence slope in assay [4] is -0.526 (inactive). Also, the NADPH fluorescence slope in assay [5] was 4.1e-06 (inactive). The slope in assay [6] was 0.00563 (inactive).

Consider `O=C(Nc1ccc2c(c1)OCCO2)NC1CCCCC1`, for which the cell count in assay [1] was 379. Further, the inhibition is 0.5% (inactive) in assay [1], -33.5% (inactive) in assay [3], -28.7% (inactive) in assay [7] and -68.9% (inactive) in assay [8]. The inhibition of aggregation in assay [2] was 20.1% (inactive). The nuclei count was found to be 58.3% in assay [2] and 102% in assay [3]. In assay [4], the fluorescence slope is -0.487 (inactive). For the same compound, the NADPH fluorescence slope in assay [5] was -1.2e-05 (inactive). In addition, in assay [6], the slope was 0.00607 (inactive).

Turning to `C=CCSc1nnc(-c2cccnc2)o1`, in assay [1], the cell count was determined as 566. Besides, the inhibition in assay [1] is 8.2% (inactive); in assay [3], 19.1% (inactive); in assay [7], 1.31% (inactive); in assay [8], -8.9% (inactive). In addition, the inhibition of aggregation in assay [2] was 13.3% (inactive). Further, the nuclei count in assay [2] turned out to be 94.4%; in assay [3] it was 78.2%. The fluorescence slope in assay [4] is -0.539 (inactive). Besides, the NADPH fluorescence slope in assay [5] is -5.1e-05 (inactive). The slope in assay [6] was 0.00706 (inactive).

Turning to `O=C(NCC1COc2ccccc2O1)c1ccc(NC(=O)c2ccco2)cc1` (stereo not drawn), the cell count in assay [1] amounted to 752. In addition, the inhibition in assay [1] is -3.6% (inactive); in assay [3] it was -120% (inactive); in assay [7], 7.34% (inactive); in assay [8] it was 20% (inactive). In addition, the inhibition of aggregation in assay [2] was 22.7% (inactive). For the same compound, the nuclei count in assay [2] worked out at 106%; in assay [3], 120%. Also, in assay [4], the fluorescence slope was -0.435 (inactive). Moreover, in assay [5], the NADPH fluorescence slope is -2.6e-05 (inactive). Also, the slope in assay [6] was 0.00329 (inactive).
